According to PubChem BioAssay AID708 (SRMLSC, 2007):
Screen size: about 65,000 compounds; fewer than 10 were called active.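 The calls were made as follows: active = at 10 µM dose, initial 340 nm absorbance at least 2 fold that of control wells; inactive = change under 2 fold.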 A selection follows.

Assay: A340 optical interference by library compounds – biochemical, MLSMR library, data from PS, PMK, MK assays, artefact control, profiling panel (AID 708);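 also: initial absorbance extrapolated from kinetic A340 decline of NADH oxidation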
Details: compound absorbance at 340 nm, fold over control; at 10 µM; stronger effect = higher value

Fold change, inactive:
COc1cc(OC)cc(C(=O)NCCSCc2ccco2)c1 1.02, CC(=O)NC1CC2CCCC(C1)N2CC(=O)Nc1ccccc1 (stereo unspecified) 1, COc1cc2[nH]c(=O)n(CCC(=O)NC3CCN(Cc4ccccc4)CC3)c(=O)c2cc1OC 1.06, COC(=O)c1ccc(/C=N\n2c(C)nnc2C)cc1 1.02, O=C(COc1ccccc1Cl)Nn1cnnc1 1.08, Cc1cc(-n2nc(C)cc2C)n2ncc(-c3ccccc3)c2n1 1.03, CCOC(=O)c1c(CN2CCOCC2)n(-c2ccccc2)c2ccc(O)cc12 0.98, Cc1ccc2nc(S(=O)(=O)O)[nH]c2c1 1.02, CC(=O)c1cc(C#N)c(SCC(=O)C(C)(C)C)nc1C 1.07, CC(=C1C(=O)c2ccccc2C1=O)N1CCN(c2ccccn2)CC1 1.15, CCS(=O)(=O)NCCc1ccc(OC)c(OC)c1 1.02, CCOC(=O)COc1ccc(Cl)cc1C1NC(=O)NC(C)=C1C(C)=O (stereo unspecified) 1.05, COc1ccc(-c2ccc(-c3noc(-c4ccncc4)n3)c(OC)n2)cc1 1.09, CSc1nc(O)c(Cc2ccccc2)c(=O)[nH]1 1, COc1ccccc1N1CCN(C(=O)c2c(-c3c(Cl)cccc3Cl)noc2C)CC1 0.98, Cc1cccc(OCc2nnc(SCC(=O)N3CCN(C(=O)c4ccco4)CC3)n2C)c1C 1.02, COCCn1nnnc1CN1CCC(NC(=O)Nc2cccc(OC)c2)CC1 1, CC(=O)c1c(N2CCOCC2)nc(=S)n(Cc2ccccc2)c1C 1.06, COc1cc(CO)c(C2(CO)CCCC2)cc1OC 1.04, CCOC(=O)C1=C(O)CSC1=Nc1cccc(Cl)c1 1.02, CCOC(=O)c1ccc2[nH]c(C)c(CN3CCN(C)CC3)c(=O)c2c1 1, Cc1nn(-c2ccccc2)c(CC(C)(C)C(=O)O)c1C(=O)O 1.02, COc1ccc2c(c1OC)C(=O)N(c1ncn[nH]1)C2 1.04, CC(C)(C)NC(=O)C(c1ccncc1)N(C(=O)CNC(=O)c1ccco1)c1ccc2c(c1)OCO2 (stereo unspecified) 0.98, COc1ccc(N2C(=O)C3CCCN3C2c2cc(OC)c(OC)cc2OC)cc1 (stereo unspecified) 1.01, O=C1c2ccccc2C(O)N1Cc1ccccc1Cl (stereo unspecified) 1.03, COc1cccc(C(=O)Nc2c3c(nn2-c2cccc(C)c2C)CS(=O)(=O)C3)c1OC 1.01, CCC(=O)N1CCc2cc(S(=O)(=O)NC(C(=O)N3CCc4ccccc4C3)C(C)C)ccc21 (stereo unspecified) 1, CCOc1cc(C(=O)N2CCc3cc(OC)c(OC)cc3C2)ccc1OC(F)F 0.97, O=C(Nc1cnn(Cc2ccc(Cl)cc2)c1)C1CCCC1 1.03, c1cc(-n2cnnn2)ccc1NC1=NCCC1 1.01, O=C(C1CCCO1)N(Cc1ccccc1)c1ccccc1 (stereo unspecified) 1.03, CC(C)OC(=O)C(C#N)c1nc2ccccc2nc1N1CCN(Cc2ccc3c(c2)OCO3)CC1 (stereo unspecified) 1.02, CCN1CCN(C(=O)c2ccccc2N(C)S(=O)(=O)c2ccc(C)cc2)CC1 1.05, COc1c(O)cccc1-c1nnn(CCC(=O)OCC(=O)c2ccccc2)n1 1.01, CS(=O)(=O)N(C(=O)NC(=O)NC1CCS(=O)(=O)C1)C1CCCCC1 (stereo unspecified) 1.04, N#Cc1c(N)n(CCOC(=O)c2ccc(Cl)cc2)c2nc3ccccc3nc12 1.01, CCc1cc(=O)oc2cc(C)cc(OC(C)C(=O)O)c12 (stereo unspecified) 1.04, O=c1[nH]nc(CSCc2ccccc2Cl)[nH]1 1.04, Cn1c(=O)n(C)c2cc(CNc3ccc(N4CCOCC4)c(C(=O)O)c3)ccc21 1, O=C(Cn1c(=O)sc2ccccc21)Nc1ccc2c(c1)OCCO2 1.01, Cc1ccc(S(=O)(=O)NCc2cn3ccsc3n2)c(C)c1 0.97, CCOc1ccc(OCC)c(NC(=O)C(NS(=O)(=O)c2ccc3c(c2)oc(=O)n3C)C(C)C)c1 (stereo unspecified) 0.97, COCC(C)N=CC1=C(O)CC(C)(C)CC1=O (stereo unspecified) 0.95, NC(=O)CSc1c[nH]c2ccccc12 1.01, COc1ccc(NC(C)=O)cc1NC(=O)CN1CCN(c2ccccn2)CC1 0.97, CCN1CCN(c2ncnc3c2oc2nc(C)c4c(c23)CC(C)(C)OC4)CC1 0.99, COc1ccc2nc(NC(=O)c3ccc(Br)s3)sc2c1 1.1, CCOC(=O)c1c(N)c(C#N)nn1-c1ccccc1C(=O)OC 1, Cc1nnc(SCc2cc(=O)[nH]c(N3CCN(Cc4ccccc4)CC3)n2)s1 1.01, O=C(Nc1ccccc1)c1cccnc1Nc1ccccc1 1.1, CCN(Cc1nc2ccccc2c(=O)[nH]1)Cc1cc(=O)oc2cc(C)c(C)cc12 1.01, CC(C)C(=O)Nc1c(C(=O)c2ccc(F)cc2)oc2ccccc12 1.11, Cc1ccc(S(=O)(=O)NCC(=O)N(CC(=O)NC2CCCCC2)Cc2ccco2)cc1 0.98, Cc1ccc(C)c(N2CCN(S(=O)(=O)c3ccc4c(c3)oc(=O)n4C)CC2)c1 0.98, C=CCNc1ncnc2ccc(Br)cc12 1.1, O=C(CSc1nnc(-c2cccs2)n1Cc1ccco1)c1ccc2c(c1)OCO2 1.08, CC(C)(C)NC(=O)Cn1nnc(-c2ccccc2Cl)n1 1.03, ON=C1/C(=N\O)CC2(C/C1=N/O)OCCO2 0.99, COC(=O)CNC(=O)c1ccc2c(c1)S(=O)(=O)c1ccccc1C2=O 1.02, CCOC(=O)c1oc2ccccc2c1NC(=O)c1cccs1 1.02, CC(C)Oc1ccc(C2NC(=O)NC2=O)cc1 (stereo unspecified) 1, O=C(CS(=O)(=O)Cc1ccccc1)Nc1cccnc1 1.08, CCOC(=O)c1c(NC(=O)CCC(=O)NCc2ccco2)sc2c1CCCC2 1.03, CCCc1cc(=O)[nH]c(SCC(=O)OCc2ccccc2)n1 1.02, CCOC(=O)C1=C(C)N=c2s/c(=C\C(=O)OC)c(=O)n2C1c1ccc(OC)cc1 (stereo unspecified) 1.09, CCOC(=O)C1CCCN(Cc2nc(N)nc(Nc3ccc(C)cc3)n2)C1 (stereo unspecified) 1, CN(C)CCNC(=O)C(C(=O)c1ccccc1)n1ccccc1=O (stereo unspecified) 1.03, COCCNC(=S)c1ccc(OC)cc1 1.01, CCOC(=O)CSc1nnc(-c2cccc(Br)c2)o1 1.02, N#Cc1nc(N)nc(N(c2ccccc2)c2ccccc2)n1 1, Cc1ccccc1N1C(=O)C2ON(c3ccccc3)C(c3ccncc3)C2C1=O (stereo unspecified) 0.99, O=C(CCN1C(=O)c2ccccc2C1=O)NCCN1CCOCC1 0.99, COc1ccccc1-c1cc(C(=O)NCCCn2ccnc2)no1 0.99, NC(=O)Cn1c(=O)oc2ccccc21 0.97, O=C(Cn1c(=O)sc2ccccc21)Nc1nc2c(s1)CCCC2 1.03, O=C(Cn1nc(C(F)(F)F)c2c1CCC2)NCc1ccc(F)cc1 1.04, Cc1ccc(Oc2ccc(N)cc2)cc1 1.02, CCOC(=O)N1CCN(C(=O)CSc2nnc(-c3c[nH]c4ccccc34)n2CCOC)CC1 1.06, Cc1ccc(N2CCN(S(=O)(=O)N(C)C)CC2)cc1Cl 1.01, O=S(N1CCCCCC1)C12CC3CC(CC(C3)C1)C2 (stereo unspecified) 0.99, CC(C)OC(=O)CN1C(=O)c2ccccc2C1=O 1.01, CCS(=O)(=O)N1CCC(C(=O)N2CCN(c3ccccc3)CC2)CC1 1.02, CC1(C)CC(=O)c2sc(N)nc2C1 1.11, O=C(NCc1ccco1)c1cnn2c(C(F)(F)F)cc(-c3ccco3)nc12 1.04, CC1CCCN(c2ccc(C(=O)NCCc3ccccc3)cn2)C1 (stereo unspecified) 1.04, O=C(c1ccc2c(c1)C(=O)N(c1ccc(Cl)cc1)C2=O)N1CCN(c2ccccn2)CC1 1, Cc1ccc2c(c1)c1ncn(CCC3=CCCCC3)c(=O)c1n2C 1, CCNc1nc(SCCOc2ccccc2)nc(N(C)C)n1 1.04, CCC(C(=O)NC1CCCC1)N(C(=O)c1snc(C(N)=O)c1N)c1ccc2c(c1)OCCO2 (stereo unspecified) 1.1, COc1ccc(C(=O)N(CCN2CCOCC2)CC(=O)NC2CCCC2)cc1OC 0.98, OCCCN1c2ccccc2Nc2nnc(-c3ccccc3)cc21 1.04, COc1ccccc1-c1cc(C(=O)N2CCCCC2)no1 1.02, Cc1ccc2nc(-c3ccc(SCC(=O)Nc4cc(C)on4)nc3)[nH]c2c1 1.14, CCNS(=O)(=O)c1ccc(NC(=O)Nc2cccc(OC)c2)cc1 1.06, O=C(NC1CCCC1)c1ccc(Br)s1 1.03, CCOC(=O)CSc1nnc(CNC(=O)Cc2ccccc2)n1-c1ccccc1OC 0.99, CCOc1ccc(C(CC(=O)O)NC(=O)COc2ccccc2)cc1 (stereo unspecified) 1.03, CCCC1C(c2ccccc2)C(C#N)(C#N)C2(C#N)CC1(N)NC2=O (stereo unspecified) 1.02, C#CCNc1nc(C(C)C)nc2c1nnn2Cc1ccccc1F 1.04, CN(C)/C=C1\C=C(c2ccccc2)OC1=O 1.21
